Compounds with a hit are over-represented: about 3.5% of the library has one in this group of screens.
TEAD-YAP block – TEAD-YAP interaction inhibition, primary screen, TEAD-YAP interaction inhibitor project, luminescence, HEK-TIYL cells. AID 1259422, 2018. TEAD-Gal4/YAP UAS-luciferase luminescence. inhibition, % at 9.12 µM. 1.4% of 640,000 active; in the data active means inhibition above about 32%;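 further: 0% = median of test compound wells and 100% = reference inhibitor wells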
GPR151 activ – activators of human GPR151, primary screen, cell-based, PathHunter beta-arrestin, luminescence; 1% of 650,000 active; activation, % at 11.2 µM; PathHunter beta-arrestin GPR151 cells; in the data active means activation above about 4.9%;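 further: 0% = median of compound wells and 100% = cells with positive control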
Target sequence (Q8TDV0 whole entry, looked up): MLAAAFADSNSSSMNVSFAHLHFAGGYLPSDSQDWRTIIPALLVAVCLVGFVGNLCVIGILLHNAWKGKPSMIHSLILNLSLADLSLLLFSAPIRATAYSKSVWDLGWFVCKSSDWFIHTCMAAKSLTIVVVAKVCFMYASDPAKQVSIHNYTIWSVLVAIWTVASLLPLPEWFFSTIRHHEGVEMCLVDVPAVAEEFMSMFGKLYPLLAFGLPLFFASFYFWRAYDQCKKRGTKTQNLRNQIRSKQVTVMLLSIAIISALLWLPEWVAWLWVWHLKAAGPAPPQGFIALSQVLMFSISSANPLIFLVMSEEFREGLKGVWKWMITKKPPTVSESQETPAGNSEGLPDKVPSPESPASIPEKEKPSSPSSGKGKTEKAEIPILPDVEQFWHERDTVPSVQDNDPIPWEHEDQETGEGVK
MITF primary – MITF inhibitors, primary screen, biochemical, AlphaScreen, human; inhibition, % at 2.6 µM; AlphaScreen MITF homodimerization, bead proximity signal; 0.91% of 650,000 active; in the data active means inhibition above about 50%;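 further: 0% = vehicle wells with protein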
FBW7 act – FBW7 E3 ligase activators, primary screen, biochemical, AlphaScreen, human | F-box/WD repeat-containing protein 7 (Homo sapiens), Q969H0 | AlphaScreen FBW7–phospho-cyclin E peptide binding, activator screen | normalized activity (activation), % at 26.1 µM | 0.13% of 650,000 active | AID 1259310, 2017; in the data active means normalized activity above about 1.9%;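 further: purified mutant Fbw7 with reduced substrate affinity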
* hit, by the source's call.

SMILES | TEAD-YAP block | GPR151 activ | MITF primary | FBW7 act
COc1ccc(N2CCN(Cc3cccs3)CC2)cc1 | -0.2 | 1.1 | 55.4* | -0.5
CCCNC(=O)c1cncc(-c2cccs2)c1 | -9.3 | 0.1 | 11.3 | 0.0
N#Cc1cc(C#N)c(SCC(=O)N(c2ccccc2)c2ccccc2)nc1N | 6.8 | -0.6 | 7.6 | 0.4
C=CCN(C(=O)C(F)(F)F)C(C(=O)NC1CCCCC1)c1ccncc1 (stereo not drawn) | -3.5 | 1.5 | -7.2 | 0.0
CC(Sc1nccn1C)C(=O)NC(c1ccccc1)c1ccccc1 (stereo not drawn) | -0.6 | 0.0 | -18.2 | -0.1
CCOC(=O)C1CCN(C(=O)/C=C/c2ccc([N+](=O)[O-])cc2)CC1 | -12.7 | 0.3 | 14.3 | 0.2
N#Cc1ccccc1OCC(=O)N=Nc1c(O)[nH]c2ccc([N+](=O)[O-])cc12 | 10.6 | 0.9 | 10.1 | -0.1
COc1ccc(C2=CC(c3cc(OC)c(OC)c(OC)c3)n3ncnc3N2)cc1OC (stereo not drawn) | 53.6* | -1.7 | 1.6 | 0.1
COc1cc(COc2cccc3ccc(N4CCN(C(=O)c5ccco5)CC4)nc23)cc(OC)c1 | 35.4* | -0.3 | -1.4 | -0.2
O=C(Oc1ccc(NS(=O)(=O)c2ccccc2)c2ccccc12)c1ccccc1 | 76.5* | 0.2 | -2.7 | 0.2
CN(C)c1ccc(CC(=O)c2nc3ccccc3s2)cc1 | 34.1* | -1.6 | 9.7 | 0.2
Cc1cc(-n2cccn2)ccc1CN1CCN(C2CCCCC2)C(CCO)C1 (stereo not drawn) | 6.4 | 1.7 | 0.7 | -0.1
CCc1ccc(Nc2nc(-c3sc(C)nc3C)cs2)cc1 | 47.3* | -1.9 | 12.0 | 0.4
CC1=CC2=NC(=O)/C(=C\c3cc(C)n(-c4cccc(F)c4)c3C)C(=N)N2O1 | 6.9 | -0.4 | -1.9 | 0.2
Cc1ccc(C(=O)Cn2c3ccccc3n3nc(C)nc23)cc1 | 46.7* | -0.5 | 0.3 | 0.0
CCOC(=O)N1CCc2c(sc(NC(=O)/C=C/c3ccccc3)c2C(N)=O)C1 | 39.6* | -1.7 | 6.7 | 0.2
CCC(=O)N(CCCO)Cc1cc2ccc(C)cc2[nH]c1=O | 36.0* | -0.7 | 0.7 | 1.1
C/C(=N\NC(=O)c1cc(-c2c(C)nn(-c3ccccc3)c2C)n[nH]1)c1ccccc1O | 43.8* | 4.0 | 6.8 | -0.1
CC(C)(C)NC(=O)C(c1ccco1)N(C(=O)c1csnn1)c1ccc(Cl)cc1 (stereo not drawn) | -11.6 | -0.4 | 2.3 | 0.2
Cc1ccc2c(c1)C1OCCC1C(c1cccs1)N2 (stereo not drawn) | 41.8* | -0.1 | 0.4 | -0.2
Cc1ccc(/C=C2/SC(N3CCN(C)CC3)=NC2=O)cc1 | 2.9 | -1.1 | 57.9* | -0.1
Cc1ccc(Cl)c(OCC(=O)Nc2nccs2)c1 | 56.1* | 0.0 | 9.9 | 0.0
CC1=NN(c2nc3ccccc3o2)C(=O)/C1=C\N(C)C | 92.4* | -5.4 | 3.7 | -0.4
COCCNc1ccc2ncc(-c3ccc4c(c3)OCO4)n2n1 | 39.3* | 1.5 | 3.6 | 0.1
Cn1c(=O)c2c(ncn2Cc2cccc(I)c2)n(C)c1=O | 38.5* | 0.4 | -7.9 | -0.2
SMILES | TEAD-YAP block | GPR151 activ | MITF primary | FBW7 act
O=C(CCCCC(=O)n1nnc2ccccc21)n1nnc2ccccc21 | -7.4 | 1.7 | -7.9 | 0.1
O=S(=O)(c1ccc(F)cc1)N(CCCN1CCOCC1)Cc1cccs1 | -7.5 | 1.1 | 27.6 | -0.1
O=C(Nc1ccccc1C(F)(F)F)c1ccc(CN2CCN(c3ccccc3)CC2)cc1 | 47.3* | -0.6 | 0.6 | 0.4
CCCNC(=O)NNC(=O)C12CC3CC(CC(C3)C1)C2 | -6.6 | -2.2 | -18.5 | 0.1
COc1ccc(CCNc2nc(Nc3ccc(N4CCOCC4)cc3)nc3nc[nH]c23)cc1 | 48.7* | 2.7 | 14.8 | -0.1
Cc1cnc(Nc2ccc(N3CCOCC3)cc2)nc1NCc1ccccc1 | 37.0* | 0.9 | 30.3 | -0.1
CC1=NN(c2ccccc2)C(=O)/C1=C/c1ccc(Cl)cc1 | -1.5 | 1.8 | 4.3 | -0.1
CCOc1cc(C(=O)N2N=C(C)CC2(O)C(F)(F)F)cc(OCC)c1OCC (stereo not drawn) | 61.4* | 1.3 | -1.8 | 0.0
CC(=O)Oc1ccc(C(=O)Nc2ccc3ccccc3c2)cc1 | 35.5* | -1.3 | -17.1 | -0.4
COc1ccc(-n2c(N)c(C#N)c(C#N)c2-c2ccccc2)cc1 | 5.8 | 0.6 | 11.8 | 0.1
COc1ccc(-c2nc3ncnc(Nc4cc(OC)c(OC)c(OC)c4)c3[nH]2)cc1 | 50.4* | -2.5 | 4.1 | -0.1
O=C1Nc2ccccc2/C1=N\N=C\c1ccc(O)c(O)c1O | 0.4 | 0.4 | 58.2* | -0.4
O=C(NO)c1ccc(Br)s1 | -7.2 | 0.5 | 4.9 | 0.0
Cc1ccc2nc(-c3ccc(N)cc3)oc2c1 | 66.3* | -5.7 | 4.2 | -0.3
O=C(Nc1nc(-c2ccc(Cl)cc2)cs1)c1ccc(S(=O)(=O)N2CCCCC2)cc1 | -1.0 | -0.5 | -2.0 | -0.1
COc1ccc(Cl)cc1C(=O)NCc1ccc2c(c1)cc(C)n2C | 43.9* | 1.1 | -1.2 | 0.1
O=S(=O)(NCc1ccc2c(c1)OCO2)c1ccc(Cc2ccc(S(=O)(=O)NCc3ccc4c(c3)OCO4)cc2)cc1 | 37.6* | 1.7 | 12.5 | 0.2
CC1=C(C(=O)Nc2ccccn2)C(c2ccc(OC(=O)c3ccccc3)cc2)n2ncnc2N1 (stereo not drawn) | -10.3 | 0.9 | -5.8 | -0.1
C=CCN(c1ccccc1)c1c(-c2ccccc2)c(=O)c1=O | -2.7 | 0.7 | 17.9 | 0.0
COc1ccc([N+](=O)[O-])cc1NC(=O)c1cc(F)c(F)c(F)c1F | -5.1 | 2.5 | -14.3 | 0.2
CN(C)S(=O)(=O)c1cccc(C(=O)Nc2cccc(O)c2)c1 | 57.6* | 0.3 | -9.8 | -0.1
O=C1NC(=O)N(c2ccc(F)cc2)C(=O)/C1=C/c1ccco1 | -1.1 | 0.6 | 72.7* | 0.0
CC(C)c1ccc(C(=O)Nc2ccccc2C(N)=O)cc1 | 32.6* | 0.7 | 9.1 | 0.4
CC(C)c1cc(C(=O)NCCc2ccccc2)nn1-c1nc2ccccc2s1 | 44.4* | -0.4 | 2.3 | 0.2
COc1ccc(C2Oc3ccccc3C3=C2C(c2cccs2)n2ncnc2N3)cc1 (stereo not drawn) | 38.0* | 1.6 | 2.4 | 0.2
SMILES | TEAD-YAP block | GPR151 activ | MITF primary | FBW7 act
COc1cc(/C=N/NC(=O)c2cc(Br)ccc2OC(C)C)ccc1O | 13.6 | 3.0 | 17.1 | 0.7
CC(=O)Nc1ccc(NS(=O)(=O)c2ccccc2[N+](=O)[O-])cc1 | 10.7 | -1.1 | 0.3 | -0.2
CC1=C/C(=N\S(=O)(=O)c2ccccc2)C(C)=CC1=O | 4.2 | -0.7 | -13.2 | 0.0
O=C(NC1CC1)c1cncc(-c2cccs2)c1 | -7.3 | -0.3 | 17.9 | 0.1
COc1cc(CN2CCC(C)CC2)c([N+](=O)[O-])cc1OC | -0.5 | -0.2 | -5.8 | 0.1
O=C(Nc1ccc(O)cc1)c1ccc2ccccc2c1 | 46.6* | -1.2 | -1.9 | 0.0
CCOC(=O)c1csc(NC(=O)c2ccc(S(=O)(=O)N3CCc4ccccc43)cc2)n1 | 35.4* | -0.4 | 20.2 | -0.1

Screens from PubChem BioAssay.
